Fewer than 10 of roughly 2,000 compounds were called active.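 Rule for the calls: active = growth inhibition of at least 75% in every replicate, which also brings the mean inhibition to 75% or more; inconclusive = mean inhibition 75% or more but some replicate under 75%; inactive = the rest.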 These entries were drawn from the full list.

A short description of the test: growth inhibition of PfHsp90-dependent yeast, primary screen, antimalarial PfHsp90 inhibitor project, S. cerevisiae, BacTiter-Glo luminescence (AID 504594).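 Note: 0% = DMSO neutral control wells and 100% = 20 µM radicicol control wells; higher value means stronger growth inhibition because the sign is flipped.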 Particulars: S. cerevisiae expressing PfHsp90, BacTiter-Glo growth, 48 h; at 9.4 µM; active compounds read high.
Turning to `O=c1nc2cccc3c2=c(/c1=C(\O)c1ccccc1)c1ccccc1c3=O`, the growth inhibition was -23.6% (inactive).
Consider `O=C1OC(=O)C2C1[C@@H]1CC[C@H]2O1` (stereo not given in full), for which the growth inhibition was -14% (inactive).
Turning to `CCOc1ccc(C(=O)C(C)=O)c(OCC)c1`, the growth inhibition is 10.5% (inactive).
For `CC(C)NC(=O)C1(c2ccccc2)CCOCC1` the value was -8.01% (inactive); for `Cc1ccccc1OCC(O)CN1CCN(C)CC1` (stereo not given), 2.9% (inactive); for `O=C(NCCc1nc2ccccc2[nH]1)c1cccc(Br)c1`, 2.71% (inactive).
Consider `Clc1ccc2c(c1)[C@H]1OCC[C@H]1[C@@H](c1ccco1)N2`, for which the growth inhibition was 1.42% (inactive).
As for `COc1ccc2c(c1OC)C(=O)N1C2SC[C@H]1C(=O)NC1CC(C)(C)NC(C)(C)C1` (stereo not given in full), the growth inhibition is 2.59% (inactive).
`CC(C)CCc1noc(CN2CCC(CCN3CCCC3=O)CC2)n1`: the growth inhibition was 4.25% (inactive).
As to `N/C(Cc1ccc(Cl)cc1Cl)=N\OC(=O)c1ccc(Br)o1`, the growth inhibition was 30.5% (inactive).
Consider `COc1cccc(CC(=O)NCC2COc3ccccc3O2)c1OC` (stereo not given), for which the growth inhibition is 12.9% (inactive).
Turning to `CC(=O)NC(Cc1c[nH]c2ccccc12)C(=O)N/N=C/c1ccccc1` (stereo not given), the growth inhibition is 13.4% (inactive).
Take `O=[N+]([O-])c1ccc(O)c2ncccc12`: the growth inhibition is 93.7% (active).
Consider `O=C(c1cc2cc(Br)ccc2o1)N1CCCCC1`, for which the growth inhibition was 5.37% (inactive).
For the molecule `COc1c2occc2c(OC)c2c(=O)cc(C(F)(F)C(F)(F)F)oc12`, the growth inhibition was -5.37% (inactive).
Regarding `Cn1c(Oc2ccc3c(c2)OCO3)nc2c1c(=O)n(Cc1ccccc1)c(=O)n2C`, the growth inhibition is 5.1% (inactive).
As to `Cc1c2c(nc3c(C)cccc13)OC(C)C2` (stereo not given), the growth inhibition was 8.19% (inactive).
As to `Cc1ccc(S(=O)(=O)Oc2ccccc2/C=N/N=C(N)N)cc1`, the growth inhibition was 9.9% (inactive).
In the case of `O=C(O)CCCCCN=C1CCc2ccccc2N1`, the growth inhibition is 0.535% (inactive).
Turning to `Cc1oc(/C=N/NC(=O)CC2(C)OCCO2)cc1Br`, the growth inhibition is -11.1% (inactive).
Take `Cc1cc(Cl)cc2c1NC(=O)[C@]21[C@@H]2C(=O)N(Cc3ccccc3)C(=O)[C@@H]2[C@@H]2CCCN21`: the growth inhibition is 6.75% (inactive).
For `CC(=O)N1CCN(c2ccc(NC(=O)/C=C/c3ccccc3)cc2)CC1` the value was 10.6% (inactive); for `O=C(Oc1cccccc1=O)c1ccccc1`, 11% (inactive); for `Nc1nc2c(nc(SCc3ccccc3Br)n2C2OC(CO)C(O)C2O)c(=O)[nH]1` (stereo not given), -22.3% (inactive).
In the case of `Cc1ccccc1-c1nn(-c2ccc(F)cc2F)cc1CNCCN(C)C`, the growth inhibition is -12.6% (inactive).
On to `CCOC(=O)C1=C(N)Oc2c(oc(CO)cc2=O)C1c1ccc(F)c(F)c1` (stereo not given), for which the growth inhibition is -16.3% (inactive).
Regarding `O[C@H]1COC2C1OC[C@@H]2O` (stereo not given in full), the growth inhibition was -2.02% (inactive).
As to `Cn1cnc2c1c(=O)n(CC(O)CO)c(=O)n2C` (stereo not given), the growth inhibition is -5.12% (inactive).
Take `COc1ccc(C2NC(=O)c3ccccc3N2)cc1OC` (stereo not given): the growth inhibition is -3.61% (inactive).
For `CN(C)CCOc1ccc(Cl)cc1C(C)(C)C` the value was -0.977% (inactive); for `CCSc1nc(O)c(C2OC(=O)c3c2ccc(OC)c3OC)c(=O)n1CC` (stereo not given), 9.9% (inactive); for `COc1cccc(N2C(=O)[C@H]3C(C(=O)c4cnccn4)=NN[C@H]3C2=O)c1`, -1.02% (inactive).
For the molecule `CC(=O)NC(NC(=S)N1CCCCCC1)C(Cl)(Cl)Cl` (stereo not given), the growth inhibition was -2.52% (inactive).
On to `COc1ccc(-c2[nH]ncc2C=O)cc1OC`, for which the growth inhibition is 7.91% (inactive).
Consider `COc1ccc(OC)c(-c2oc3ccccc3c(=O)c2O)c1`, for which the growth inhibition was -8.17% (inactive).
Turning to `Fc1cccc(Cc2noc(CN3CCN(c4cnccn4)CC3)n2)c1`, the growth inhibition was -2% (inactive).
For `CC1(C)Cc2nc3sc4c(=O)n(CC(N)=O)cnc4c3cc2CO1` the value was -2.88% (inactive); for `CC1(C)Cc2ccccc2C(C(Cc2ccccc2)C(N)=O)=N1` (stereo not given), -4.58% (inactive); for `CCOC(=O)N1c2ccccc2C=CC1OCC` (stereo not given), -5.21% (inactive).
With `O=C(CN1CCN(Cc2ccccc2)CC1)N1CCCc2c1c(=O)oc1ccc(O)cc21`, the growth inhibition is -7.45% (inactive).
In the case of `COc1ccc(C(=O)[C@H]2[C@H]3C(=O)N(c4ccccc4)C(=O)[C@H]3C3C=CC=NN32)cc1` (stereo not given in full), the growth inhibition was 15.9% (inactive).
For `CC(=O)N1CCN(c2ccc(OC[C@H]3CO[C@](Cn4ccnc4)(c4ccc(Cl)cc4Cl)O3)cc2)CC1`, the growth inhibition was 94.4% (active).
For `CC(=O)Nc1ccc(OS(=O)(=O)c2c(C)cc(C)cc2C)cc1` the value was 10.9% (inactive).
For `Oc1ccc(COCc2ccccc2)c2cccnc12` the value was -6.18% (inactive); for `CCc1cc2c(=O)c(-c3ccc4c(c3)OCCO4)coc2c(CN2CCCCC2C)c1O` (stereo not given), -11.5% (inactive).
For `COc1ccc(CCN2C(=O)CSC2c2ccc(OC)c(OC)c2)cc1OC` (stereo not given) the value was 2.57% (inactive); for `C/C(NC(=O)c1cccs1)=C1\C(=O)C[C@@H]2[C@H]1C2(C)C`, 1.59% (inactive).
`O=Cc1ccc(N2CCCCC2)cc1`: the growth inhibition was -3.18% (inactive).
In the case of `Nc1cccc2c1nnn2C1OC(CO)C(O)C(O)C1O` (stereo not given), the growth inhibition is -0.754% (inactive).
Next, `CC(=O)N1CCn2c3c(c4cc(C)ccc42)CCCC31` (stereo not given): -11.1% (inactive); `CC(=O)C1=C(O)C(=O)OC1c1ccc(C)cc1` (stereo not given): 14.7% (inactive).
For `Cc1ccc(C2CC(c3cccs3)=NN2C(=O)c2ccco2)o1` (stereo not given), the growth inhibition was 6.03% (inactive).
Take `O=C1CC(c2ccc(F)cc2)Cc2nc(NCC3CCCO3)ncc21` (stereo not given): the growth inhibition is 6.43% (inactive).
As for `O=CNC1CCCc2c1[nH]c1ccc(Cl)cc21` (stereo not given), the growth inhibition is -7.59% (inactive).
Next, `Cc1ccc2ncnc(NCCCCCC(=O)O)c2c1`: 4.2% (inactive); `CCC(C)n1ncn(-c2ccc(N3CCN(c4ccc(OCC5COC(Cn6cncn6)(c6ccc(Cl)cc6Cl)O5)cc4)CC3)cc2)c1=O` (stereo not given): -1.74% (inactive).
Consider `CCOC(=O)C1(Cc2cccc(Cl)c2)CCCN(C2CCN(C(C)=O)CC2)C1` (stereo not given), for which the growth inhibition is -10.8% (inactive).
For `Cn1nc(-c2ccccn2)nc2c(=O)n(C)c(=O)nc1-2` the value was -12.4% (inactive); for `COc1cc(CNc2ccc(C)c(C)c2)cc(OC)c1OC`, 13.4% (inactive).
On to `Cn1nc(-c2ccc(Cl)cc2)nc2c(=O)n(C)c(=O)nc1-2`, for which the growth inhibition was 104% (active).
For `CC(C)c1ccc(/C=C/C(=O)O)cc1` the value was -10.9% (inactive); for `CC12CCC(C(=O)NCc3ccccn3)(OC1=O)C2(C)C` (stereo not given), -9.47% (inactive).
Turning to `C[N+]12CCCCC1C(COC(=O)c1ccc3c(c1)OCO3)CCC2` (stereo not given), the growth inhibition is 1.34% (inactive).
Consider `COc1cc2c(cc1OC)C1(CCCC1)CNC2c1cccc([N+](=O)[O-])c1` (stereo not given), for which the growth inhibition is -7.37% (inactive).
Take `COc1ccc(C(=O)CCN2CCc3cc(OC)c(OC)cc3C2)cc1`: the growth inhibition was 4.16% (inactive).
In the case of `CC(C)CN1CCN(Cc2ccc3ncccc3c2)CC1CCO` (stereo not given), the growth inhibition is -15.2% (inactive).
Next, `CCc1nc2ccccc2n1Cc1ccc(OC)c(OC)c1`: 2.55% (inactive).
With `COc1ccc(CCNC(=O)CC(c2ccccc2)c2cccc(C)c2O)cc1OC` (stereo not given), the growth inhibition was -1.09% (inactive).
For the molecule `CC(C)N(C(=O)Cc1ccccc1[N+](=O)[O-])C(C)C`, the growth inhibition was 4.35% (inactive).
For `COc1cccc(N2CC34C=CC(O3)C(C(=O)O)C4C2=O)c1` (stereo not given), the growth inhibition was -1.36% (inactive).
`CC1(C)NC(C(=O)O)Cc2c1[nH]c1ccccc21` (stereo not given): the growth inhibition was 7.2% (inactive).
As to `CC(C)(C)OC(=O)COc1cc(OCC(=O)OC(C)(C)C)c2c(=O)cc(-c3ccccc3)oc2c1`, the growth inhibition is -8.59% (inactive).
Next, `O=C1Nc2ccc3sc4ccccc4c3c2C1=O`: -1.28% (inactive); `COc1cccc(C2CC(=O)C3=C(C2)Nc2ccccc2N(C(=O)CCC(=O)O)C3c2ccc(F)cc2)c1` (stereo not given): 3.39% (inactive); `C=CCc1cccc2cc(C(=O)Nc3ccc(CC(=O)O)cc3)c(=O)oc12`: -7.68% (inactive).
As to `COc1ccc(C(=O)O)cc1F`, the growth inhibition is -4.03% (inactive).
For `Cc1ccc(C2=NOC(=O)/C2=C\C=C\c2ccccc2)cc1` the value was 14.3% (inactive); for `Cc1ccc(CSCC(=O)N2CCCC2)cc1`, -5.17% (inactive); for `O=c1cc(-c2ccccc2)oc2cc(OCc3ccccc3)cc(O)c12`, 2.87% (inactive).
Consider `OCCC1CN(Cc2ccccc2-c2ccco2)CCN1C1CCCC1` (stereo not given), for which the growth inhibition was -5.78% (inactive).
In the case of `c1ccc(-c2ccc(C(c3ccccc3)n3ccnc3)cc2)cc1` (stereo not given), the growth inhibition was 91.6% (active).
Turning to `CC1(C)CC(=O)c2cnc(NC(=O)C3CCCC3)nc2C1`, the growth inhibition was 0.802% (inactive).
Turning to `N/C(=N\OC(=O)CCCOc1ccc(Cl)cc1Cl)c1ccncc1`, the growth inhibition is -2.92% (inactive).
Next, `CC1(C)Oc2ccc(C#N)cc2[C@@H](N2CCCC2=O)[C@@H]1O`: 7.78% (inactive); `COc1ccc(C=NCC2COc3ccccc3O2)cc1OC` (stereo not given): 13.6% (inactive).
For the molecule `COc1cc2c(cc1O)CCN(C(=O)c1ccco1)C2C` (stereo not given), the growth inhibition is 3.62% (inactive).
With `COC1CCN(Cc2cn(Cc3ccccc3)nc2-c2cc3ccccc3o2)CC1`, the growth inhibition is 3.22% (inactive).
For `CCNC(=S)N1CCN(CCN2C(=O)c3cccc4cccc(c34)C2=O)CC1`, the growth inhibition was 2.01% (inactive).
Consider `CS(=O)c1ccccc1O` (stereo not given), for which the growth inhibition was 14.9% (inactive).
For `O=C(/C=C/c1ccc(F)cc1)NC(=S)N1CCCCC1c1cccnc1` (stereo not given), the growth inhibition was 4.68% (inactive).
Regarding `CC(C)NS(=O)(=O)c1ccc(OCC(=O)Nc2cccc(F)c2)cc1`, the growth inhibition is 4.62% (inactive).
For `COC(=O)[C@@H](N)CS`, the growth inhibition is -1.65% (inactive).
Take `O=C(NCCNc1ccc(Cl)cc1[N+](=O)[O-])c1cccnc1`: the growth inhibition is 1.09% (inactive).
Next, `O=C(CN1C(=O)/C(=C/c2cccc(Br)c2)SC1=S)Nc1cccnc1`: -5.73% (inactive).
For `Cc1ccc(C(=O)Nc2ccc(O)cc2C(=O)O)cc1C` the value was 4.07% (inactive); for `CCOC(=O)NN1C(=O)c2ccccc2NC1c1ccc(OC)c(OC)c1` (stereo not given), -6.91% (inactive).
Take `Cc1cccc2c1CC(C)(C)N/C2=C\C(N)=O`: the growth inhibition was 1.18% (inactive).
As for `O=C(Cc1cccc2ccccc12)N1CC[C@@]2(O)CCCC[C@H]2C1`, the growth inhibition is -9.85% (inactive).
In the case of `Cc1nc2ccccc2n1CC(=O)NC1CCCC1`, the growth inhibition was -8.15% (inactive).
Take `CCCCOn1c(C)c(C(C)=O)c2c3no[n+]([O-])c3ccc21`: the growth inhibition is -14.4% (inactive).
Turning to `Cc1[nH]c2ccccc2c1C(=O)C(=O)NCc1ccco1`, the growth inhibition is 5.84% (inactive).
Consider `Cc1ccc2c(c1)c(C)cc(=O)n2CCC(=O)O`, for which the growth inhibition was -4.29% (inactive).
In the case of `COc1ccc(CNC(=O)N[C@H](C(=O)O)C(C)C)cc1OC`, the growth inhibition is -0.856% (inactive).
In the case of `O=C1C=CC(=O)C(C2=C3C(=O)N(CCc4ccccc4)CC(=O)N3CCC2)=C1`, the growth inhibition was 0.713% (inactive).
For `NC(N)=NC(N)=Nc1ccc2ccccc2c1` the value was -11.6% (inactive); for `COc1ccc(CCn2c(C)cc3c(c2=O)C(c2ccncc2)C(C#N)=C(N)O3)cc1OC` (stereo not given), -3.67% (inactive); for `COc1ccc2[nH]c(=O)c(CNC3CCCCC3)cc2c1`, -29% (inactive).
Consider `CC(C)Cc1ccc(C(C)C(=O)Nc2ccc(O)cc2)cc1` (stereo not given), for which the growth inhibition was -4.11% (inactive).
Consider `COCc1cc(=O)[nH]c(/N=C(\N)Nc2ccc(Oc3ccccc3)cc2)n1`, for which the growth inhibition was -12.9% (inactive).
In the case of `COc1ccc(C(=O)NCC2OCCc3ccccc32)cc1` (stereo not given), the growth inhibition is -3.22% (inactive).

The record behind these values is PubChem BioAssay AID504594 (Broad Institute, 2011).
